Shown are actives, neighbours in structure and some others; about 3.4% of the full set was active somewhere.
GBA mod = Glucocerebrosidase. 48,000 tested, 1.1% active. Potency, µM. Lysosomal acid glucosylceramidase (Homo sapiens), P04062. purified enzyme, resorufin glucoside fluorescence (screen aimed at inhibitors), 20 min. AID 360, 2006; in the data active means potency below about 15 µM; inconclusive means mostly about 16 µM to 33 µM;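 further: the screen sought inhibitors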
Target sequence (P04062 whole entry, looked up): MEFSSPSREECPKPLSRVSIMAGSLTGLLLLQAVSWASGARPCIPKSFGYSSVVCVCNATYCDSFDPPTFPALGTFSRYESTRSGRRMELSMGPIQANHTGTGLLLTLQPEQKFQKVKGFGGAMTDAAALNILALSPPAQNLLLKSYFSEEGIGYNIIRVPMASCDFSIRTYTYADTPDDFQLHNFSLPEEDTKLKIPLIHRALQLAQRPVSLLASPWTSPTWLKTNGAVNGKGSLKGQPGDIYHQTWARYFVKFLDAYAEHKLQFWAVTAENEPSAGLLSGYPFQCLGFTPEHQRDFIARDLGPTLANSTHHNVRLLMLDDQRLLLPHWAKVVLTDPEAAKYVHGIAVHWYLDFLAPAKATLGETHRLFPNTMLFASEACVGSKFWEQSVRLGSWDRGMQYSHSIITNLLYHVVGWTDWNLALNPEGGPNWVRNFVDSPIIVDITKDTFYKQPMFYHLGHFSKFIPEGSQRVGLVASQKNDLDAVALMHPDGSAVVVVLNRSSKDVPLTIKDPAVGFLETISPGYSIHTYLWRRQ
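Compounds titrated against 0.2 nM normal enzyme, 30 uM resorufin beta-D-glucopyranoside substrate, citrate/phosphate buffer with taurocholate and tween-20, pH 5.9. Reaction ran 20 min at room temperature; fluorescence (Ex 548/Em 600) gave AC50.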
Luciferase inh = qHTS Assay for Inhibitors of Firefly Luciferase | Potency, µM (titrated, usually from 57.1 µM), inactives show at the top dose activity change, negative = inhibition, usual class: inhibitors | 72,000 tested, 2.2% active | Luciferin 4-monooxygenase (Photinus pyralis), P08659 | purified firefly luciferase, luminescence, 8 min; active means well fitted inhibition curve with a large enough effect; inconclusive means small, poorly fitted or top-dose-only effect; further: on the % scale 0 is the no-effect control and ±100 the full control effect; nearly all actives have a fitted effect of over 40% in size
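Compounds were tested as concentration series (qHTS) against purified P. pyralis luciferase with luciferin and 10 uM ATP in 50 mM imidazole pH 7.2, 50 mM KCl, 7 mM MgCl2, 0.01% Tween 20, 0.05% BSA. Luminescence was read after 8 min at ambient temperature.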
PK Bst = Pyruvate Kinase; purified pyruvate kinase, luminescence ATP production; ribose 5-phosphate activator present at AC10; Potency, µM; 51,000 tested, 1.2% active; AID 361, 2006; in the data active means potency below about 11 µM; inconclusive means mostly about 12 µM to 25 µM;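 the screen sought inhibitors and activators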;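 further: scaled between full activation by ribose 5 phosphate and full inhibition by luteolin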
* marks the source's active call; other numbers are inactive results; [ ] = remark or other dose. Potency means the concentration at half of the fitted maximal effect.

Cc1cc(N2CCCCC2)n2nc(C)c(-c3ccccc3)c2n1 was read as GBA mod >76.9, Luciferase inh -0.6% and PK Bst >57.
For O=C(Nc1cccc(NC(=O)c2ccco2)c1)c1ccc2c(c1)OCO2 the results were GBA mod >76.9, Luciferase inh -0.3% and PK Bst >57.
Cc1ccc(C(=O)Cn2c(NCCO)nc3ccccc32)cc1 was read as GBA mod 14.2*, Luciferase inh -1.2% and PK Bst >57.
Screening Cc1cc(=O)[nH]c(S/C=C/c2ccccc2)n1 returned GBA mod >76.9, Luciferase inh 15.8µM* and PK Bst inactive.
CN(C)C(=O)c1ccc(-c2nccc(N(C)Cc3ccco3)n2)cc1 was read as Luciferase inh -0.9%[2.29 µM].
CC(C)CC(=O)Nc1ccc2oc(-c3cccnc3)nc2c1 was read as Luciferase inh 12.6µM*.
COc1ccc2nc(NC(=O)CN3CCN(C)CC3)sc2c1 was read as GBA mod >76.9, Luciferase inh -6.6% and PK Bst >57.
CC1(c2ccccn2)Nc2ccccc2-c2nc3ccccc3n21 (stereo not drawn) was read as GBA mod >76.9, Luciferase inh -27.9% and PK Bst >57.
`NC(Cc1ccccc1)(C(=O)O)C(=O)O` gave Luciferase inh 1.5%[11.4 µM].
Screening O=C(CN1c2cccc3cccc(c23)S1(=O)=O)NCc1ccc2c(c1)OCO2 returned Luciferase inh -4.9%.
CNc1oc(Cc2cccc3ccccc23)nc1C#N was read as GBA mod >76.9, Luciferase inh 2.1% and PK Bst inconclusive.
For N#CCCn1c(=O)c(-c2cccc(C#N)c2)nc2cnc(N3CCOCC3)nc21 the results were Luciferase inh 1.6%[11.4 µM].
For Cc1ccc2nc(NCc3ccccc3)[nH]c2c1 the results were Luciferase inh 10µM* and PK Bst inactive.
Screening COc1ccccc1NS(=O)(=O)c1ccc(Br)s1 returned GBA mod >76.9 and Luciferase inh -0.3%.
CC(C)C[C@H](NC(=O)[C@@H](NC(=O)N[C@@H](Cc1ccccc1)C(=O)O)[C@H]1CCN=C(N)N1)C(=O)N[C@H](C=O)Cc1ccccc1 was read as Luciferase inh 0.0%[11.4 µM].
`COc1ccc(-c2nn3c(-c4ccccc4)nnc3s2)cc1` gave GBA mod >76.9, Luciferase inh -1.8% and PK Bst 3.39*.
Screening CCOC(=O)c1cnc(SCC(=O)c2ccccc2)nc1N returned Luciferase inh 3.98µM*.
For O=C(CN1C(=O)c2cccc3cccc1c23)Nc1ccc(S(=O)(=O)N2CCOCC2)cc1 the results were GBA mod >76.9, Luciferase inh 0.9% and PK Bst 10.5*.
`Nc1c(-c2ccc(Cl)cc2)nnn1-c1ccccc1` gave GBA mod >76.9 and Luciferase inh 10µM*.
For O=C1c2ccccc2C(=O)c2c1ccc(N1C(=O)c3ccccc3C1=O)c2-c1c(N2C(=O)c3ccccc3C2=O)ccc2c1C(=O)c1ccccc1C2=O the results were Luciferase inh 1.1%[11.4 µM].
Screening CC(C)CO/N=C1/C[C@@H](O)[C@@H](O)[C@@H]2[C@@H]3C(=O)N(C[C@@H]4CCCO4)C(=O)[C@H]3CC[C@H]12 returned Luciferase inh -1.2%[11.4 µM].
`Cc1ccc(Cn2c(=N)n(CC(O)c3ccco3)c3ccccc32)cc1` (stereo not drawn) gave GBA mod 10.2*, Luciferase inh -15.6% and PK Bst >57.
Cc1nn(CC(=O)Nc2ccccc2)c(=O)c2ccccc12 was read as GBA mod >76.9, Luciferase inh -0.4% and PK Bst >57.
For COc1ccc(-c2ccc(-c3noc(-c4ccc(OC)c(OC)c4)n3)c(OC)n2)cc1 the results were GBA mod >76.9, Luciferase inh 1.5% and PK Bst >57.
Cn1c(=O)c(-c2cccc(C#N)c2)nc2cnc(Oc3ccccc3)nc21 was read as Luciferase inh 0.0%[11.4 µM].
Screening CC(C)N1CC=C2C(C#N)=C(N)C(C#N)(C#N)C(c3ccccc3)C2C1 (stereo not drawn) returned Luciferase inh -0.6%[25.5 µM] and PK Bst >11.4.
For COc1cccc(Cn2c(=O)c(-c3ccc(F)cc3)nc3cnc(N4CCNCC4)nc32)c1 the results were Luciferase inh 1.0%[11.4 µM].
Screening CC(=O)c1ccc(C(=O)Nc2ccc(N3CCOCC3)cc2)cc1 returned Luciferase inh 0.9%.
Cn1cccc1C(=O)N1CCC2(CC1)CN(c1ccccn1)C2 was read as Luciferase inh 1.7%[11.4 µM].
`O=C(O)CCSCc1ccc(I)cc1` gave Luciferase inh 4.9%[11.4 µM].
For O=C(CN1C(=O)c2cccc3cccc1c23)Nc1ccc2c(c1)OCO2 the results were GBA mod >76.9, Luciferase inh 0.9% and PK Bst 1.9*.
Cc1ccc2nc(-c3ccccn3)oc2c1 was read as GBA mod >76.9, Luciferase inh 7.94µM* and PK Bst 6.9*.
Screening C=C(C)COc1ccc2c(C)c(CC(=O)OC)c(=O)oc2c1C returned Luciferase inh 15.8µM* and PK Bst inactive.
For O=C(c1ccco1)N1CCC2(CCCN(c3ccccn3)C2)CC1 the results were Luciferase inh 0.6%[11.4 µM].

Assay outcomes (PubChem BioAssay)
